Unmarked numbers belong to inactive results. The rule behind the calls is not given here.
Target: Pantothenate synthetase (Mycobacterium tuberculosis (strain ATCC 25618 / H37Rv)) (UniProt P9WIL5)
Assay: Recombinant Mtb pantothenate synthetase (PanC) inhibitors, coupled enzyme, confirmatory (AID 375);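 note: 0% = full reaction with vehicle and 100% = no enzyme background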
Settings: coupled enzyme assay; at 10 µM, stronger effect = higher value

Chain of Pantothenate synthetase (Mycobacterium tuberculosis (strain ATCC 25618 / H37Rv)) (P9WIL5 whole entry, looked up): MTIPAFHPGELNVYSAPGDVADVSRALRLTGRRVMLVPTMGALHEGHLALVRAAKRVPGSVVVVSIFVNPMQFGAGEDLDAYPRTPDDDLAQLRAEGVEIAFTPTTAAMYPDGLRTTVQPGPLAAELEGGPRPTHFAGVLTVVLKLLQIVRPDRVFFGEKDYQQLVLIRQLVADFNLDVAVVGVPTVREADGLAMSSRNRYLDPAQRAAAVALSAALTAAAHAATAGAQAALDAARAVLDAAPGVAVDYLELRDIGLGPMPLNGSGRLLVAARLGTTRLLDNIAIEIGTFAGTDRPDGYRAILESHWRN

| SMILES | inhibition [%] |
| --- | --- |
| CCOCCCN(Cc1cc2cc(C)cc(C)c2[nH]c1=O)C(=O)N(CC)CC | 0 |
| CC(=O)Nc1ccc(S(=O)(=O)Nc2nc3ccccc3nc2N2CCCC2)cc1 | 8 |
| CCOC(=O)N1CCN(C(=O)CSCC(=O)Nc2nc(-c3ccc(OC)cc3)cs2)CC1 | 0 |
| O=C(Nc1nc(-c2ccc(S(=O)(=O)N3CCCC3)cc2)cs1)C1COc2ccccc2O1 (stereo unspecified) | 0 |
| CC1(C)CC(=O)C=C(NC2CCS(=O)(=O)C2)C1 (stereo unspecified) | 0 |
| COc1cccc(OC)c1OCCN1CCN(C(=O)c2ccco2)CC1 | 0 |
| CN(C)c1nc(Oc2ccc(=O)n(C)n2)nc(N2CCOCC2)n1 | 0 |
| CCN1CCCC1CNC(=O)CS(=O)(=O)Cc1nc(-c2ccccc2C)oc1C (stereo unspecified) | 0 |
| COc1ccc(CCn2c(NCCCN3CCOCC3)nc3c2c(=O)[nH]c(=O)n3C)cc1 | 0 |
| Cc1nc2ccccc2c2oc(C(=O)NCc3ccccn3)cc12 | 2 |
| COc1ccc([C@@H]2Sc3ccccc3N(CCN(C)C)C(=O)[C@@H]2OC(C)=O)cc1 | 2 |
| COC(=O)CSc1nc(C)c(C(C)=O)cc1C#N | 10 |
| CCCCOc1ccc(S(=O)(=O)n2c(C)nc3ccccc32)cc1 | 0 |
| COc1ccc(/C=N/O)cc1COc1ccc(NC(C)=O)cc1 | 1 |
| COc1ccccc1NC(=O)C1=C(C)Nc2ncnn2C1c1ccc(C)o1 (stereo unspecified) | 10 |
| CCCSc1ccc2nc(NC(=O)OC)[nH]c2c1 | 0 |
